Among the data in PubChem BioAssay (NCI) are growth values, retold here.

This is part of a sample that, as a whole, favours compounds with a hit. Of some 83,000 tested, about 20% had one in any assay.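 Assay: single dose, 48 h. Readout: percent growth (0 = no net growth; negative = cell death). Active: <10.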 Values without a mark were called inactive. Active and inactive are the calls of the source.

Test systems include HCT-15 colon; HT29 colon; SNB-75 CNS; SNB-19 CNS; U251 CNS; PC-3 prostate; SK-MEL-5 melanoma; UACC-62 melanoma; LOX IMVI melanoma; SK-MEL-28 melanoma; EKVX NSCLC; SN12C renal; UO-31 renal; TK-10 renal; ACHN renal; CAKI-1 renal; A498 renal; MOLT-4 leukemia; CCRF-CEM leukemia.
Common to all, as to assay: NCI-60 one-dose screen, 48 h (100 = growth as untreated, 0 = no growth, -100 = all killed)
What all share (conditions): 10 µM unless noted

With `COc1ncc(-c2ccc3nccc(-c4ccnnc4)c3c2)cc1NS(=O)(=O)c1ccc(F)cc1F`, the growth in the test on HCT-15 colon is -15% (active); with HT29 colon, -10.4% (active); in the test with SNB-75 CNS, -29.8% (active); with SNB-19 CNS it was -42.8% (active); in the test with U251 CNS it was -62.3% (active); in the test with PC-3 prostate it was -0.788% (active). Moreover, the growth was -95.8% (active) with SK-MEL-5 melanoma; -67.4% (active) in the test on UACC-62 melanoma; -42.8% (active) in the test on LOX IMVI melanoma; -17.4% (active) with SK-MEL-28 melanoma; -7.55% (active) in the test on EKVX NSCLC; 16.4% with SN12C renal. Besides, the growth in the test with UO-31 renal was -25.7% (active); with TK-10 renal it was -44.7% (active); in the test with ACHN renal it was 15.3%; with CAKI-1 renal, -19.8% (active); in the test on A498 renal, -48.2% (active); in the test with MOLT-4 leukemia, -11.9% (active).
Take `Cn1ccnc1C(=O)/C=C/c1ccc(CC(=O)Nc2ccc(S(F)(F)(F)(F)F)cc2)cc1`: the growth with HCT-15 colon was 1.2% (active); with HT29 colon it was -36% (active); in the test on SNB-75 CNS it was 3.35% (active); in the test on SNB-19 CNS, -39.9% (active); in the test with U251 CNS, -93.3% (active); with PC-3 prostate, -32.7% (active). Further, the growth with SK-MEL-5 melanoma is 33.2%; with UACC-62 melanoma, -2.41% (active); in the test on LOX IMVI melanoma, -78.7% (active); in the test on SK-MEL-28 melanoma, 38.2%; in the test with EKVX NSCLC, -27.4% (active); with SN12C renal, -11.8% (active). Also, the growth is -90.5% (active) in the test on UO-31 renal; 5.88% (active) in the test with TK-10 renal; -21.6% (active) in the test on ACHN renal; -31.4% (active) in the test with CAKI-1 renal; 13.5% with A498 renal; 8.93% (active) with CCRF-CEM leukemia. Also, in the test on MOLT-4 leukemia, the growth is -10.5% (active).
Consider `CC(=O)CC1CCCC1c1ccc2ccccc2c1` (centres undefined), for which the growth was 103% in the test on HCT-15 colon; 95.8% with HT29 colon; 93.8% in the test with SNB-75 CNS; 104% with SNB-19 CNS; 94.4% in the test with U251 CNS; 91.9% with PC-3 prostate. The growth in the test on SK-MEL-5 melanoma is 101%; with UACC-62 melanoma, 99.6%; in the test with LOX IMVI melanoma, 97.8%; in the test with SK-MEL-28 melanoma, 103%; in the test on EKVX NSCLC, 102%; in the test with SN12C renal, 105%. The growth in the test on UO-31 renal is 84.7%; in the test with TK-10 renal, 91.5%; with ACHN renal, 101%; with CAKI-1 renal it was 98.6%; in the test on A498 renal it was 97.6%; in the test with MOLT-4 leukemia, 99.2%.
Consider `O=C(NOCCO)c1ccc2cncn2c1Nc1ccc(I)cc1F`, for which the growth in the test on HCT-15 colon was 66.7%; in the test on HT29 colon it was 9.38% (active); with SNB-75 CNS, 81.1%; in the test with SNB-19 CNS, 57.8%; in the test on U251 CNS it was 40.4%; in the test on PC-3 prostate, 81%. Moreover, the growth with SK-MEL-5 melanoma was 47%; in the test on UACC-62 melanoma it was 3.07% (active); with LOX IMVI melanoma it was 19.9%; with SK-MEL-28 melanoma it was 3.91% (active); in the test with EKVX NSCLC, 54.6%; with SN12C renal, 68.1%. In addition, the growth was 37.2% in the test on UO-31 renal; 57.2% in the test with TK-10 renal; 59.9% in the test with ACHN renal; 41% with CAKI-1 renal; -11% (active) in the test on A498 renal; 85% in the test on MOLT-4 leukemia.
Take `C=CC(=O)Nc1cc2c(Nc3ccc(F)c(Cl)c3)ncnc2cc1C#CC(C)(C)N1CCN(C)CC1`: the growth was -78% (active) in the test on HCT-15 colon; -70.4% (active) in the test with HT29 colon; -99.8% (active) with SNB-75 CNS; -98.9% (active) in the test on SNB-19 CNS; -94.8% (active) in the test on U251 CNS; -87.4% (active) with PC-3 prostate. For the same compound, the growth in the test on SK-MEL-5 melanoma is -98.4% (active); in the test with UACC-62 melanoma, -94.6% (active); with LOX IMVI melanoma, -91.4% (active); in the test on SK-MEL-28 melanoma it was -96.9% (active); in the test on EKVX NSCLC, -93% (active); with SN12C renal, -87.7% (active). The growth was -99.8% (active) in the test with UO-31 renal; -97.5% (active) with TK-10 renal; -100% (active) in the test with ACHN renal; -99.8% (active) with CAKI-1 renal; -96.3% (active) with A498 renal; -11.5% (active) with CCRF-CEM leukemia. Also, the growth in the test with MOLT-4 leukemia was -23.1% (active).
For `O=C(Cn1cncn1)Nc1ccc(-c2nc3ccccc3s2)cc1`, the growth was 101% in the test on HCT-15 colon; 105% with HT29 colon; 92.1% in the test on SNB-75 CNS; 93% with SNB-19 CNS; 90% in the test with U251 CNS; 85.8% with PC-3 prostate. Further, the growth with SK-MEL-5 melanoma is 86.7%; in the test with UACC-62 melanoma, 95.2%; in the test on LOX IMVI melanoma, 99.3%; in the test with SK-MEL-28 melanoma, 111%; in the test on EKVX NSCLC, 90.2%; in the test on SN12C renal, 95.1%. The growth in the test with UO-31 renal was 76.9%; in the test on TK-10 renal, 106%; in the test on ACHN renal, 110%; in the test with CAKI-1 renal it was 93.8%; in the test on A498 renal it was 88.4%; with CCRF-CEM leukemia, 105%. Further, in the test on MOLT-4 leukemia, the growth was 91.9%.
For the compound `CCOc1cc2ncc(C#N)c(Nc3ccc(OCc4ccccn4)c(Cl)c3)c2cc1NC(=O)/C=C/CN(C)C`, the growth was -0.289% (active) in the test with HCT-15 colon; -54.5% (active) in the test with HT29 colon; 34.1% with SNB-75 CNS; -44.2% (active) with SNB-19 CNS; 3.18% (active) in the test with U251 CNS; 9.27% (active) with PC-3 prostate. Moreover, the growth is 14.8% with SK-MEL-5 melanoma; -64.1% (active) with UACC-62 melanoma; -67.8% (active) in the test with LOX IMVI melanoma; -79.5% (active) in the test on SK-MEL-28 melanoma; 20.7% in the test on EKVX NSCLC; -62.8% (active) in the test with SN12C renal. Also, the growth in the test with UO-31 renal is -85% (active); with TK-10 renal, 5.99% (active); with ACHN renal it was -56% (active); in the test on CAKI-1 renal it was 5.2% (active); with A498 renal, 34.7%; in the test on MOLT-4 leukemia, 19.9%.
